This is an account of results in PubChem BioAssay (NCI).

Each structure is given as a SMILES string. Where “and” joins values, the source holds several entries; their conditions need not be identical. Equal entries are not always repeated. This is part of a sample that, as a whole, favours compounds with a hit. Of some 83,000 tested, about 20% had one in any assay.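 Each cell line was grown in a 96-well plate and treated with one concentration of compound for 48 hours. Values below 10 were considered active.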 Calls of active or inactive are those of the source.

This experiment deals with MDA-MB-468 breast. The experiment is described as follows: NCI-60 one-dose screen, 48 h (100 = growth as untreated, 0 = no growth, -100 = all killed). The following applies: 10 µM unless noted.
With `COc1cc(C(=O)c2ccc3c(c2)OCO3)cc(OC)c1OC`, the growth was 9.88% (active) and -4.92% (active).

In the case of `CCc1cccc(CC)c1N1C(=O)C=CC1=O`, the growth is 34.7% (inactive).

`Fc1ccc2[nH]cc(-c3nc(-c4c[nH]c5c(Cl)nccc45)cs3)c2c1`: the growth was 9.87% (active).

For `CCn1c(CSc2nc3ccccc3c(=O)n2CCc2ccccc2)n[nH]c1=S`, the growth is 85.6% (inactive).

In the case of `CCOC(=O)c1c(Nc2ccccc2)nn2c(-c3ccc(Cl)cc3)ccnc12`, the growth was 65.1% (inactive).

For the molecule `Cc1cc(O)ccc1O`, the growth is 107% (inactive).

As to `COc1cc(OC)c(NC(=O)n2ncc3cc(Nc4ncnc5ccccc45)ccc32)cc1Cl`, the growth was -5.26% (active).

For the molecule `CN(CCC#N)c1ccc(/C=C(\C#N)c2cccc(C(F)(F)F)c2)cc1`, the growth was 23.4% (inactive).

For `[2H]c1nc(Nc2ncc(F)c(-c3cc(F)c4nc(C)n(C(C)C)c4c3)n2)c([2H])c([2H])c1CN1CCN(CC)CC1`, the growth was 90.1% (inactive).

Take `O=C(O)CN(CCN(CC(=O)O)CC(=O)O)CCN(CC(=O)O)CC(=O)O`: the growth is 22% (inactive) and 94.6% (inactive) and 89.3% (inactive).

For the molecule `N#Cc1c(-c2cccc(Cl)c2)cc(-c2cccc(F)c2)[nH]c1=O`, the growth was 87.1% (inactive).

On to `CCCCCCCCCCCCS(=O)CC(C)O` (stereo not given), for which the growth was 106% (inactive).

Consider `COc1ccc(-c2ccc(-c3ccc(C(=N)N)c(F)c3)s2)cc1`, for which the growth was -78.7% (active).

Regarding `Cc1ccc(Cc2ccc(C)cc2)cc1`, the growth was 96.8% (inactive).

Take `CCCCCCN(C)Cc1ccc(OCCOc2ccc(CN(C)CCCCCC)cc2)cc1`: the growth is -59.9% (active).
